The list is not random: actives were taken first. Their share in the collection is about 3%.
DRD3 antagonist = blocks the human D3 dopamine receptor; 360,000 compounds, 2.5% hits; max response, negative = inhibition, %; D3R cells, DiscoveRx beta-arrestin luminescence, antagonist mode; active compounds read low; P35462; AID 652054; in the data active = max response below about -50%; inconclusive = no clear call, values can overlap the other calls; note: % is set by controls: 0 for no effect and ±100 for the full control effect
Target sequence (P35462 whole entry, looked up): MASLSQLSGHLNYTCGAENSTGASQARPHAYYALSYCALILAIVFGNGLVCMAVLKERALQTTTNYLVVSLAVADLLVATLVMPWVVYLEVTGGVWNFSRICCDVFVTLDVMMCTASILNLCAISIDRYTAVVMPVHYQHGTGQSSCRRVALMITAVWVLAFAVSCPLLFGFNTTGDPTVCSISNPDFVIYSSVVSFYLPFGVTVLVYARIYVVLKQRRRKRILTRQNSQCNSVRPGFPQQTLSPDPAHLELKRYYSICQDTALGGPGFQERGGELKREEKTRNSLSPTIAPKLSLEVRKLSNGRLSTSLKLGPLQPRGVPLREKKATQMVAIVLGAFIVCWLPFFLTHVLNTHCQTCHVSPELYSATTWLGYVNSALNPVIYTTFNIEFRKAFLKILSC
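Cells plated overnight at 1500 cells/well, then exposed to library compounds with dopamine controls for 90 minutes at 37 degrees C. DiscoveRx reagent added for 30–60 minutes at room temperature; luminescence read, quantitative HTS format.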
Nrf2 activator = activates Nrf2 signaling; AREc32 ARE-luciferase reporter (MCF7-derived line), luminescence, 24 h; Potency, µM (top dose mostly 46.1 µM), inactives show at the highest dose activation, hits mostly activators; 410,000 compounds, 0.31% hits; note: potency is the fitted concentration of half-maximal effect; % of control where 0% means no effect; nearly all actives have a fitted effect of over 65% in size
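AREc32 cells carrying an ARE-driven firefly luciferase reporter were seeded at 1000 cells/well in OPTI-MEM with 5% FBS, then exposed to compound for 24 hr at 37 deg C. Luminescence was read with Steady-Glo after 30 min at RT.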
Glioma ERSR ind = induces the endoplasmic reticulum stress response in human glioma cells. U87-MG GRP78 promoter luciferase reporter, 16 h. Potency, µM, without a hit: at the highest dose activation, hits mostly activators. 420,000 compounds, 0.02% hits. AID 602332; note: potency is the fitted concentration of half-maximal effect; series mostly up to about 76 µM; % of control where 0% means no effect; nearly all actives have a fitted effect of over 35% in size
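Stably transfected U87-MG human glioma cells carrying a GRP78-based luminescent sensor were seeded at 1000 cells/well, pin-dosed with compounds and incubated 16 h. Luciferase reagent was then added, and end-point luminescence was read after 10 min at room temperature.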
DRD3 agonist = activates the human D3 dopamine receptor | D3R DiscoveRx beta-arrestin cells, luminescence, 90 min | max activation, % | 410,000 compounds, 0.58% hits; in the data active = max activation above about 30%; note: 0% is about no effect
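Cells at 1500/well, incubated overnight, then treated with pinned compounds (dopamine as control) for 90 min at 37 degrees C. DiscoveRx reagent added for 30 - 60 minutes at room temperature; luminescence read.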
The depositor's hits bear a star; ! = a repeat was not active; [ ] = remark or other dose. Unless noted, calls come from the whole dose curve; as a rule, active = well fitted curve in the direction sought with a large enough effect; inconclusive = small, poorly fitted or top-dose-only effect, or another doubt; inactive = no such curve, though single readings can be large; an effect the other way counts as inactive or inconclusive.

For Cc1cc(C)nc(Nc2ccccc2F)n1 the results were DRD3 antagonist 0, Nrf2 activator 0%, Glioma ERSR ind 5% and DRD3 agonist -8.
O=C(Nc1c2c(nn1-c1ccc(F)cc1)CS(=O)(=O)C2)c1ccc(S(=O)(=O)N2CCOCC2)cc1 was read as DRD3 antagonist -65*, Nrf2 activator 0%, Glioma ERSR ind 2% and DRD3 agonist -3.
For Cc1ccc(S(=O)(=O)CC(CN2CCCCC2)N2CCCCC2)cc1 (centres undefined) the results were DRD3 antagonist -68*, Nrf2 activator -3%, Glioma ERSR ind -14% and DRD3 agonist -14.
For O=C(Nc1cccc(NC(=O)c2cccnc2)c1)c1cccnc1 the results were DRD3 antagonist -6, Nrf2 activator 4%, Glioma ERSR ind -1% and DRD3 agonist 3.
For O=c1/c(=C\c2ccc(O)cc2)sc2n1C(c1ccccc1)C(c1ccccc1)=NN=2 (centres undefined) the results were DRD3 antagonist -59*, Nrf2 activator 6%, Glioma ERSR ind 2% and DRD3 agonist -28.
For C[C@H](NC(=O)c1ccccc1Cl)C(=O)OCC(=O)NNC(=O)c1cccs1 the results were DRD3 antagonist -55*, Nrf2 activator -1%, Glioma ERSR ind -2% and DRD3 agonist -15.
Screening Cc1ccccc1NC(=O)CN1CCC(n2nnc3ccccc32)CC1 returned DRD3 antagonist inconclusive, Nrf2 activator 0%, Glioma ERSR ind -2% and DRD3 agonist 0.
Screening COc1ccccc1N(C(C)=O)C1=C(Cl)C(=O)c2ccccc2C1=O returned DRD3 antagonist -137*, Nrf2 activator inconclusive, Glioma ERSR ind -13% and DRD3 agonist -14.
O=C1CCc2cc(S(=O)(=O)NCc3ccccc3)cc3c2N1CC3 was read as DRD3 antagonist 6, Nrf2 activator 0%, Glioma ERSR ind -2% and DRD3 agonist 2.
CC(=O)c1cc(NC(=O)c2ccc(C)cc2)c(=O)oc1C was read as DRD3 antagonist 5, Nrf2 activator inconclusive, Glioma ERSR ind 4% and DRD3 agonist 13.
COc1ccc(/C(C)=N/Nc2nc(C)cc(-c3ccccc3)n2)cc1 was read as DRD3 antagonist 9, Nrf2 activator 3%, Glioma ERSR ind -2% and DRD3 agonist 48*.
O=c1[nH]nc(Cc2ccc(-c3cccc(Cl)c3)o2)c2ccccc12 was read as DRD3 antagonist -61*, Nrf2 activator 5%, Glioma ERSR ind -6% and DRD3 agonist 1.
`Cc1csc[n+]1CC(=O)c1ccc(I)cc1` gave Glioma ERSR ind 2%.
O=C(N/N=C/c1ccc([N+](=O)[O-])o1)C1CCCC1 was read as DRD3 antagonist 0, Nrf2 activator -1%, Glioma ERSR ind 7% and DRD3 agonist 14.
Cc1cccnc1NC1CCCCC1 was read as DRD3 antagonist -11, Nrf2 activator -1%, Glioma ERSR ind 3% and DRD3 agonist -1.
Cn1c(C(=O)N2CCC(C(=O)N3CCN(Cc4ccc5c(c4)OCO5)CC3)CC2)cc2sccc21 was read as DRD3 antagonist 0, Nrf2 activator 0%, Glioma ERSR ind -2% and DRD3 agonist -9.
Cc1cnc(-n2ncc(C(=O)N(C)C3CCOC3)c2C)nc1-c1ccc(F)cc1 (centres undefined) was read as Glioma ERSR ind 3%.
Cc1ccsc1C(=O)C1CCCN(Cc2cccn2-c2ccc(Cl)cn2)C1 (centres undefined) was read as DRD3 antagonist -67*, Nrf2 activator 2%, Glioma ERSR ind -8% and DRD3 agonist -12.
For C=CCc1cc(OC)ccc1OCCOCCN1CCc2ccccc2C1 the results were DRD3 antagonist -88*, Nrf2 activator 2%, Glioma ERSR ind -8% and DRD3 agonist -24.
`O=C(NCCc1nnc2n1CCN(Cc1ccc(F)cc1)CC2)c1ccco1` gave Glioma ERSR ind 0%.
COc1cc2c(NC3CCN(C(C)C)CC3)nc(N3CCCN(C)CC3)nc2cc1OCCOCCN1CCCC1 was read as Glioma ERSR ind -6%.
For Cc1ccc(C(=S)N2CCN(Cc3ccccc3)CC2)s1 the results were DRD3 antagonist -69*, Nrf2 activator 0%, Glioma ERSR ind -3% and DRD3 agonist -10.
For Cc1ccc(C)c(N2CCN(CCCNC(=O)Cn3c(=O)c4cccn4c4cccnc43)CC2)c1 the results were DRD3 antagonist -98*, Nrf2 activator 0%, Glioma ERSR ind 0% and DRD3 agonist -22.
For COC(=O)c1c(-c2ccc(Br)cc2)csc1NC(=O)Cc1ccc(OC)c(OC)c1 the results were DRD3 antagonist 21, Nrf2 activator 2%, Glioma ERSR ind -5% and DRD3 agonist 12.
For Oc1ccc2ccccc2c1N=Nc1ccccc1F the results were DRD3 antagonist 1, Nrf2 activator 3.5µM*, Glioma ERSR ind -1% and DRD3 agonist 6.
`COc1ccccc1NC(=O)CCN1CCC(C(N)=O)CC1` gave Nrf2 activator -1%, Glioma ERSR ind -4% and DRD3 agonist -17.
`O=C(Cn1c(=O)n(-c2ccccc2)c(=O)c2sc3ccccc3c21)NC1CCCC1` gave Nrf2 activator 0%, Glioma ERSR ind 0% and DRD3 agonist -12.
`COc1cccc(CN2CCC3(CCC(CNC(=O)c4ccco4)O3)CC2)c1OC` (centres undefined) gave Glioma ERSR ind -1%.
Screening CSCC(C)N1CCC(n2nccc2NC(=O)CCCc2ccccc2)CC1 (centres undefined) returned DRD3 antagonist 1, Nrf2 activator 0%, Glioma ERSR ind -3% and DRD3 agonist -7.
Screening CC/C(=C/c1ccccc1OC)c1cc(-c2ccccc2)cc2oc3ccccc3c12 returned Glioma ERSR ind -5%.
`CCCCCC/C=C/c1ccc(C2C3C=CCC(C)C3C(=O)N2Cc2ccccc2)c(F)c1` (centres undefined) gave Glioma ERSR ind 0%.
`C=CCn1c(-c2ccc(Cl)cc2)c[nH]c1=S` gave DRD3 antagonist -109*, Nrf2 activator 5%, Glioma ERSR ind 4% and DRD3 agonist -1.
`Cc1cccc(NC(=O)CSc2nc(C)c(CC(=O)c3ccc(Br)cc3)c(C)c2C#N)c1C` gave DRD3 antagonist -53*, Nrf2 activator 4%, Glioma ERSR ind 0% and DRD3 agonist 2.
Screening CCOC(=O)/C=C/S(=O)(=O)c1ccc(NC(C)=O)cc1 returned DRD3 antagonist -76*, Nrf2 activator -3%, Glioma ERSR ind -16% and DRD3 agonist -6.
